LAP4-GFP MLPCN: modulators of TOR pathway LAP4-GFP in S. cerevisiae; S. cerevisiae LAP4-GFP multiplex, flow cytometry GFP, 3 h; median GFP as percent of DMSO wells; GFP response vs DMSO, % at 10 µM; actives 0.34% (n = 320,000); AID 2023;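 active = GFP response vs DMSO above a set limit, about the screen mean plus 3 SD, cut at about 150% in these data; inconclusive = under 70 cell events counted for the yeast strain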
RPL19A-GFP yeast: alters RPL19A-GFP fluorescence in TOR pathway yeast screen; percent response vs DMSO, % at 10 µM; S. cerevisiae RPL19A-GFP strain, flow cytometry, 3 h; hits give low values; actives 0.3% (n = 330,000);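 active = percent response vs DMSO below 50%; inconclusive = fewer than 70 events counted for the yeast strain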;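 note: median channel GFP fluorescence of the barcoded RPL19A-GFP strain; ratio of sample median GFP to plate DMSO average so 100% = DMSO; lower means less RPL19A-GFP as with rapamycin TOR inhibition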
CIT2-GFP yeast: alters CIT2-GFP fluorescence in TOR pathway yeast screen | S. cerevisiae CIT2-GFP strain, flow cytometry, 3 h; 100 means same as DMSO wells | GFP response vs DMSO, % at 10 µM | actives 0.065% (n = 320,000);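 active = GFP response relative to DMSO above a set limit, near the screen mean plus 3 SD, cut at about 150% in these data; inconclusive = Fewer than 70 cells measured for a yeast strain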;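 note: ratio of well median GFP fluorescence to mean of DMSO wells on the plate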
AGP1-GFP MLPCN: modulators of TOR pathway AGP1-GFP in S. cerevisiae; S. cerevisiae AGP1-GFP multiplex flow cytometry, 3 h; GFP as percent of DMSO wells; GFP response vs DMSO, % at 10 µM; actives 0.02% (n = 320,000); AID 2066;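 active = GFP response relative to DMSO above a set limit, near screen average plus 3 SD, cut at about 150% in these data; inconclusive = fewer than 70 cells counted for the yeast strain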;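 note: median GFP channel fluorescence of the gated AGP1 strain per well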
MEP2 TOR yeast: alters MEP2-GFP fluorescence in TOR pathway yeast screen | actives 0.51% (n = 330,000) | GFP response vs DMSO, % at 10 µM | S. cerevisiae MEP2-GFP strain, flow cytometry GFP, 3 h; 100% = DMSO control level;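 active = GFP response versus DMSO above a set limit, roughly screen mean plus 3 SD, cut at about 180% in these data; inconclusive = fewer than 70 cells counted for a yeast strain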;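 note: median GFP fluorescence of the barcode-gated MEP2-GFP cells per well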
Starred values were filed as active, the others as inactive; ? = inconclusive; nt = no result shown; ! = repeats disagree; [ ] = remark or other dose. Shown are actives, neighbours in structure and some others; about 0.89% of the full set was active somewhere.

SMILES	LAP4-GFP MLPCN	RPL19A-GFP yeast	CIT2-GFP yeast	AGP1-GFP MLPCN	MEP2 TOR yeast
COc1cc(CNCc2cc(OC)c(OC)c(OC)c2)cc(OC)c1	98	106	106	99	106
COc1cc(/C=C/C(=O)NC(C)C2CC3CCC2C3)cc(OC)c1OC (configuration not stated)	98	91	93	92	88
Cc1ccc(NC(=O)c2ccccc2NC(=O)CCC(=O)O)cc1	101	104	103	102	101
COc1cc(/C=N/n2cnnc2)ccc1OCc1ccccc1	94	104	109	111	112
Cc1ccc(NS(=O)(=O)c2c(C)noc2C)cc1	117	103	100	91	106
Cc1ccc(N(C(=O)CNC(=O)c2ccco2)C(C(=O)NC2CCCC2)c2cccnc2)cc1F (configuration not stated)	101	101	97	107	103
CN(c1ccc(F)cc1)S(=O)(=O)c1ccc(Cl)c(C(=O)NC2(C)CCS(=O)(=O)C2)c1 (configuration not stated)	92	92	90	94	102
CCCn1c(SCC(=O)Nc2cc(S(=O)(=O)N(C)C)ccc2OC)n[nH]c1=O	106	103	94	113	107
O=C(COC(=O)c1ccc2c(c1)OCCO2)NCCc1ccccc1	104	107	102	105	103
c1ccc2oc(SCc3nc4ccccc4s3)nc2c1	154*	88	64	86	93
CCn1c(SCC(=O)OC)nnc1-c1ccncc1	100	103	98	101	105
COc1ccc(S(=O)(=O)NCc2ccccn2)cc1NC(=O)c1ccccc1F	87	58	?	15	231*[may fluoresce violet]
COc1ccc(C2=NS(=O)(=O)N(C)C(C(=O)Nc3ccc(F)cc3F)=C2)cc1	112	102	115	109	99
CC12CCC(=O)N1C(C(=O)Nc1cc(Cl)ccc1N1CCOCC1)CS2 (configuration not stated)	98	105	104	99	98
CCc1nnc(NC(=O)c2ccc3ccccc3n2)s1	100	106	81	86	111
CCCCC[C@@H]1C=C(C(=O)O)[C@H](c2ccc(Br)cc2)N1S(=O)(=O)c1ccc(C)cc1	100	100	87	88	97
CCOC(=O)C1=C(c2ccccc2)NC(=S)NC1c1cc([N+](=O)[O-])ccc1OC (configuration not stated)	92	nt	116	27	272*
CCc1nnc2n1N=C(c1ccc(Cl)cc1)CS2	74	29*[may fluoresce violet]	?	?	744*[may fluoresce violet]
Cc1onc(-c2ccccc2)c1C(=O)NNC(=S)NC(=O)c1ccc(Cl)cc1Cl	100	105	106	104	105
COc1ccccc1N1CCN(C(=O)c2cc(=O)c3c(C)cc(C)cc3o2)CC1	?	40*[may fluoresce violet]	?	?	?
O=C(CCC(F)(F)F)N1CCC(CO)(CCc2ccccc2)CC1	89	102	99	152*	103
COc1ccccc1CNC(=O)/C(C#N)=C/c1ccc(OC)c(OC)c1OC	92	101	121	100	103
COc1ccc(-n2nnnc2SCC(=O)c2ccc(O)c(O)c2)cc1	?	12*[may fluoresce violet]	?	?	276*[may fluoresce violet]
CCS(=O)(=O)c1ccc2c(c1)N(S(=O)(=O)c1cccs1)CC(C(=O)O)O2 (configuration not stated)	105	97	125	109	98
CC(C)CNC(=O)c1nc(-c2ccccc2)n(-c2ccccc2)n1	95	20*[may fluoresce violet]	?	?	515*[may fluoresce violet]
SMILES	LAP4-GFP MLPCN	RPL19A-GFP yeast	CIT2-GFP yeast	AGP1-GFP MLPCN	MEP2 TOR yeast
COc1ccccc1NC(=O)NC1CCCCCCC1	76	119	92	93	104
Cc1nnc(SCc2ccc(F)cc2Cl)s1	88	19*[may fluoresce violet]	?	?	181*[may fluoresce violet]
O=S(=O)(c1cccc(Br)c1)N1CCN(c2ccnc3cc(Cl)ccc23)CC1	110	95	174*[may fluoresce green]	123	113
CNc1sc(C(=O)c2ccccc2F)c(N)c1-c1nc2ccccc2s1	191*[may fluoresce violet]	86	?	30	101
CC(C)C[C@H](NC(=O)N1CCn2c1nc1ccccc12)C(=O)N[C@@H](C(=O)O)c1ccccc1	102	100	98	102	107
CC(=O)Oc1ccccc1/C=C/c1nc2ccccc2c(=O)o1	101	99	94	88	104
CC(C)C1N(C(N)=S)N=CC1(C)C (configuration not stated)	nt	49*[may fluoresce violet]	nt	nt	664*[may fluoresce violet]
CSc1ccc(-c2cc(=O)c3ccccc3o2)cc1	170*	80	73	83	99
COC(=O)c1cc2c(=O)c3ccccc3oc2nc1/C=C/N(C)C	190*[may fluoresce violet]	115	?	38	572*[may fluoresce violet]
O=C1C2CC=CCC2C(=O)N1Cc1ccccc1 (configuration not stated)	101	97	92	96	97
CCOC(=O)c1c(N2C(=O)C3C4C=CC(O4)C3C2=O)sc2c1CCCC2 (configuration not stated)	173*	98	92	113	97
CC(=O)c1cccc(NC(=O)c2ccc3c(c2)CCCC3)c1	101	103	98	99	100
Oc1ccc2oc3c(c2c1)CCCC3	84	45*[may fluoresce violet]	?	?	350*[may fluoresce violet]
Cn1c(=O)c(NCCO)c2c3c(cccc31)C(=O)c1ccccc1-2	94	100	93	98	97
COc1ccc(CC(NC(C)=O)C(=O)NC2CCN(c3nnnn3-c3ccccc3)CC2)cc1 (configuration not stated)	92	30*[may fluoresce violet]	?	?	205*[may fluoresce violet]
O=C(C1CC1)N1CCc2cc(S(=O)(=O)N3CCN(c4ccccc4)CC3)ccc21	80	14*[may fluoresce violet]	?	?	164
O=C1OCCN1C(=O)[C@H]1[C@H](c2ccc(F)cc2)C(c2ccc(F)cc2)=NN1c1ccc(Br)cc1	130	92	?	16	383*[may fluoresce violet]
C=C1SC(Nc2c(C)cccc2C)=NC12CCCCC2	96	58	?	19	651*[may fluoresce violet]
Cc1cc(C)cc(Nc2ccc(C(=O)O)cc2N)c1	89	96	?	104	209*[may fluoresce violet]
COc1ccccc1CNC(=O)C1CCN(S(=O)(=O)c2ccc(-n3cnnn3)cc2)CC1	89	61	?	?	609*[may fluoresce violet]
COC(=O)C(CC(C)C)NC(=O)CSc1nc(-c2ccccc2)c(C#N)c(=O)[nH]1 (configuration not stated)	80	45*[may fluoresce violet]	?	?	228*[may fluoresce violet]
O=C(CCS(=O)(=O)c1ccc(F)cc1)N1CCN(c2ccccc2)CC1	112	94	97	102	100
CCN(CC)C(=O)c1ccc2c3c(cccc13)C(=O)N(CCc1ccc(OC)c(OC)c1)C2=O	119	104	103	98	177*

Screens: PubChem BioAssay, NMMLSC
